Data taken from PubChem BioAssay AID1159580 (chemical genetic matrix, 2015).
About 2,000 (36%) of roughly 5,500 compounds were called active. About 18% were inconclusive and are not listed. Cut-off read from the data, not from the text of the source: active = normalized growth mostly below about 0.91 (no sharp cut-off); inconclusive = no clear call, values can overlap the other calls; inactive = mostly above about 0.92. The list shows a part of the results.

Assay: chemical genetic growth profiling, strain panel (AID 1159580);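 note: tested at 20 µM; growth read once vehicle control cultures reached saturation at 30 °C; 1 = growth at the plate median or of vehicle wells; lower values mean less growth of the strain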
Details: growth OD

Measured: normalized growth

COC(=O)c1c(OC)cc2c(c1C)Oc1c(Cl)c(O)c(Cl)c(C)c1C(=O)O2
inactive: S. cerevisiae deletion strains, locus YJR075W, strain HOC1, active compounds read low 0.893 | S. cerevisiae deletion strains, locus YKL009W, strain mrt4, active compounds read low 0.975 | S. cerevisiae deletion strains, locus YKL068W, active compounds read low 0.976 | S. cerevisiae deletion strains, locus YKL085W, strain MDH1 (second series), active compounds read low 0.979 | S. cerevisiae deletion strains, locus YKL085W, strain MDH1, active compounds read low 0.979 | S. cerevisiae deletion strains, locus YKL160W, strain elf1, active compounds read low 0.993 | S. cerevisiae deletion strains, locus YKR001C, strain vps1, active compounds read low 0.949 | S. cerevisiae deletion strains, locus YKR026C, strain gcn3, active compounds read low 0.977 | S. cerevisiae deletion strains, locus YKR091W, strain srl3, active compounds read low 0.986 | S. cerevisiae deletion strains, locus YLL001W, strain dnm1, active compounds read low 0.979 | S. cerevisiae deletion strains, locus YLL026W, active compounds read low 0.983 | S. cerevisiae deletion strains, locus YLL041C, strain sdh2, active compounds read low 0.978 | S. cerevisiae deletion strains, locus YLR027C, strain aat2, active compounds read low 0.991 | S. cerevisiae deletion strains, locus YLR039C, strain RIC1, active compounds read low 0.796 | S. cerevisiae deletion strains, locus YLR058C, strain SHM2, active compounds read low 0.919 | S. cerevisiae deletion strains, locus YLR102C, strain apc9, active compounds read low 0.927 | S. cerevisiae deletion strains, locus YLR113W, strain HOG1, active compounds read low 0.968 | S. cerevisiae deletion strains, locus YLR221C, strain rsa3, active compounds read low 0.982 | S. cerevisiae deletion strains, locus YLR258W, strain gsy2, active compounds read low 0.992 | S. cerevisiae deletion strains, locus YLR262C, strain YPT6 (second series), active compounds read low 0.927 | S. cerevisiae deletion strains, locus YLR262C, strain YPT6, active compounds read low 0.795 | S. cerevisiae deletion strains, locus YLR268W, strain sec22, active compounds read low 0.905 | S. cerevisiae deletion strains, locus YLR320W, strain mms22, active compounds read low 0.964 | S. cerevisiae deletion strains, locus YLR330W, strain CHS5, active compounds read low 0.929 | S. cerevisiae deletion strains, locus YLR342W, strain FKS1 (second series), active compounds read low 0.927 | S. cerevisiae deletion strains, locus YLR342W, strain FKS1, active compounds read low 0.986 | S. cerevisiae deletion strains, locus YLR357W, strain rsc2, active compounds read low 1.05 | S. cerevisiae deletion strains, locus YLR370C, strain arc18, active compounds read low 0.984 | S. cerevisiae deletion strains, locus YLR371W, strain rom2, active compounds read low 0.976 | S. cerevisiae deletion strains, locus YLR384C, strain iki3, active compounds read low 0.994 | S. cerevisiae deletion strains, locus YLR418C, strain cdc73, active compounds read low 0.863 | S. cerevisiae deletion strains, locus YML016C, strain PPZ1, active compounds read low 0.936 | S. cerevisiae deletion strains, locus YML032C, strain rad52, active compounds read low 0.96 | S. cerevisiae deletion strains, locus YML120C, strain ndi1, active compounds read low 0.973 | S. cerevisiae deletion strains, locus YML124C, strain tub3, active compounds read low 0.945 | S. cerevisiae deletion strains, locus YMR058W, strain fet3, active compounds read low 0.982 | S. cerevisiae deletion strains, locus YMR078C, strain ctf18, active compounds read low 0.935 | S. cerevisiae deletion strains, locus YMR125W, strain sto1, active compounds read low 1.01 | S. cerevisiae deletion strains, locus YMR129W, active compounds read low 1.01 | S. cerevisiae deletion strains, locus YMR205C, strain PFK2, active compounds read low 0.989 | S. cerevisiae deletion strains, locus YMR223W, strain ubp8, active compounds read low 0.947 | S. cerevisiae deletion strains, locus YMR231W, strain pep5, active compounds read low 0.993 | S. cerevisiae deletion strains, locus YMR307W, strain GAS1, active compounds read low 0.869 | S. cerevisiae deletion strains, locus YNL067W, strain RPL9B, active compounds read low 0.895 | S. cerevisiae deletion strains, locus YNL071W, strain lat1, active compounds read low 0.982 | S. cerevisiae deletion strains, locus YNL128W, strain TEP1, active compounds read low 0.89 | S. cerevisiae deletion strains, locus YNL153C, strain GIM3, active compounds read low 0.909 | S. cerevisiae deletion strains, locus YNL183C, strain NPR1, active compounds read low 0.9 | S. cerevisiae deletion strains, locus YNL209W, strain ssb2, active compounds read low 0.996 | S. cerevisiae deletion strains, locus YNL233W, strain BNI4, active compounds read low 0.938 | S. cerevisiae deletion strains, locus YNL248C, strain rpa49, active compounds read low 1.02 | S. cerevisiae deletion strains, locus YNL250W, strain rad50, active compounds read low 0.986 | S. cerevisiae deletion strains, locus YNL271C, strain bni1, active compounds read low 0.985 | S. cerevisiae deletion strains, locus YNL298W, strain CLA4, active compounds read low 0.977 | S. cerevisiae deletion strains, locus YNL322C, strain KRE1 (second series), active compounds read low 0.997 | S. cerevisiae deletion strains, locus YNL322C, strain KRE1, active compounds read low 0.937 | S. cerevisiae deletion strains, locus YNR049C, strain mso1, active compounds read low 0.994 | S. cerevisiae deletion strains, locus YNR052C, strain pop2, active compounds read low 0.948 | S. cerevisiae deletion strains, locus YOL006C, strain TOP1, active compounds read low 0.757 | S. cerevisiae deletion strains, locus YOL012C, strain htz1 0.865 | S. cerevisiae deletion strains, locus YOL147C, strain pex11, active compounds read low 0.946 | S. cerevisiae deletion strains, locus YOR001W, strain rrp6, active compounds read low 1.01 | S. cerevisiae deletion strains, locus YOR061W, strain CKA2, active compounds read low 0.892 | S. cerevisiae deletion strains, locus YOR069W, strain VPS5, active compounds read low 0.953 | S. cerevisiae deletion strains, locus YOR070C, strain gyp1, active compounds read low 0.984 | S. cerevisiae deletion strains, locus YOR080W, strain dia2, active compounds read low 0.992 | S. cerevisiae deletion strains, locus YOR083W, strain WHI5, active compounds read low 0.997 | S. cerevisiae deletion strains, locus YOR106W, strain vam3, active compounds read low 1.01 | S. cerevisiae deletion strains, locus YOR136W, strain idh2, active compounds read low 0.943 | S. cerevisiae deletion strains, locus YOR144C, strain elg1, active compounds read low 0.947 | S. cerevisiae deletion strains, locus YOR184W, strain ser1, active compounds read low 0.918 | S. cerevisiae deletion strains, locus YOR231W, strain MKK1, active compounds read low 0.927 | S. cerevisiae deletion strains, locus YOR265W, strain rbl2, active compounds read low 0.989 | S. cerevisiae deletion strains, locus YOR270C, strain vph1, active compounds read low 0.927 | S. cerevisiae deletion strains, locus YOR290C, strain snf2, active compounds read low 0.995 | S. cerevisiae deletion strains, locus YOR316C, strain cot1, active compounds read low 0.933 | S. cerevisiae deletion strains, locus YPL051W, strain arl3, active compounds read low 0.98 | S. cerevisiae deletion strains, locus YPL055C, strain LGE1, active compounds read low 0.864 | S. cerevisiae deletion strains, locus YPL078C, strain atp4, active compounds read low 0.982 | S. cerevisiae deletion strains, locus YPL106C, strain sse1, active compounds read low 1.03 | S. cerevisiae deletion strains, locus YPL240C, strain hsp82, active compounds read low 0.979 | S. cerevisiae deletion strains, locus YPL256C, strain CLN2, active compounds read low 0.938 | S. cerevisiae deletion strains, locus YPR119W, strain clb2, active compounds read low 0.937 | S. cerevisiae deletion strains, locus YPR141C, strain kar3, active compounds read low 0.968 | S. cerevisiae deletion strains, locus YPR167C, strain met16, active compounds read low 0.927 | S. cerevisiae deletion strains, strain wtn01, active compounds read low 0.936 | S. cerevisiae strains, strain wild type, active compounds read low 0.915
active: S. cerevisiae deletion strains, locus YKL190W, strain CNB1, active compounds read low 0.911 | S. cerevisiae deletion strains, locus YMR263W, strain SAP30, active compounds read low 0.882 | S. cerevisiae deletion strains, locus YNL307C, strain MCK1, active compounds read low 0.838 | S. cerevisiae deletion strains, locus YPL241C, strain CIN2, active compounds read low 0.913 | S. cerevisiae deletion strains, locus YPR163C, strain tif3, active compounds read low 0.901
